Measured values from PubChem BioAssay AID504462 (Sanford-Burnham Center for Chemical Genomics, 2011).
About 1,700 (0.5%) of roughly 340,000 compounds were called active. This is one part of a sample in which actives are shown more often than they occur. No stated cut-off is given here; in the data, active means inhibition above about 40%; inactive means the rest.

target: Cysteine protease ATG4B (Homo sapiens) (UniProt Q9Y4P1); test: blockers of ATG4B cysteine protease activity – biochemical, fluorescence, uHTS, primary screen (AID 504462); conditions: ATG4B cleavage of LC3-PLA2, NBD-HPC fluorescence, 1 h; at 8.33 µM; stronger effect = higher value
Sequence (Q9Y4P1 whole entry, looked up): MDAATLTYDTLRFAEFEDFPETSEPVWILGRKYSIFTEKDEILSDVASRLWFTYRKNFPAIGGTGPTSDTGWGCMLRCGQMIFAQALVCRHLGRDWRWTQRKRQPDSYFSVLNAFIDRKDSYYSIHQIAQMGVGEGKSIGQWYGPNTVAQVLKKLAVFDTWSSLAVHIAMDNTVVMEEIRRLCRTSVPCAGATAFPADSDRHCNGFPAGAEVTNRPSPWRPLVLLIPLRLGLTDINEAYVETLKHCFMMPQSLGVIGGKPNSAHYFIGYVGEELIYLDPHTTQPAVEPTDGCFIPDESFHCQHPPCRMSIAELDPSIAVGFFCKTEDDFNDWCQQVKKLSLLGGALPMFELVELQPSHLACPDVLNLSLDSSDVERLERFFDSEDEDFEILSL

inhibition, inactive:
CCC[C@@H]1C[C@@]1(CCC)[C@@H](NC(=O)c1ccccc1)c1ccc(C(=O)OC)cc1 -5.7%
Cc1ccccc1N1CCN(C2CCCN(C(=O)c3ocnc3C)C2)CC1 (stereo unspecified) 4.49%
Cc1cccc(C(=O)N2CCN(S(=O)(=O)N3CCCCC3)CC2)c1 0.43%
O=C(Nc1cccc(Cl)c1N1CCOCC1)c1ccc2c(c1)OCCO2 33.9%
Cc1ccc(NC(=S)NCCc2ccc(Cl)cc2)c(C)c1 5.82%
CC1=C/C(=N\OS(=O)(=O)c2ccccc2)C=CC1=O -2.58%
COc1ccc(NC(=O)C(CC(C)C)NS(=O)(=O)c2ccc3c(c2)CCN3C(C)=O)cc1OC (stereo unspecified) -5.12%
O=C(COC(=O)c1ccc2c(c1)OCCO2)NCc1ccccc1Cl 22.8%
Cn1c(SCC(=O)N/N=C/c2ccc(O)c(O)c2)nc2ccccc21 -12.3%
CC(C)(C)c1ccc(C(=O)NCc2ccco2)cc1 -10.7%
S=C(NCc1ccco1)NCc1ccccc1Cl 13.4%
Cc1ccc(C)c2c1cc(C)c1nnc(SCC(=O)Nc3cccc(C(=O)O)c3)n12 -4.22%
O=C1C[C@@H]2c3c(cccc3CN1Cc1ccccc1)C[C@@H](O)[C@H]2O 0.85%
N#CCN(C(=O)COC(=O)C1CC2CCCC(C1)C2=O)c1ccccc1 (stereo unspecified) 1.42%
CCc1ccccc1NC(=S)Nc1cc(OC)c(NC(=O)C(C)C)cc1OC 3.4%
Cc1ccc(CNC(=O)c2cccnc2Cl)cc1 -10.1%
COc1cccc(N2C(=O)CN(Cc3ccccc3)C2=S)c1 25.8%
S=C(NCc1ccc2c(c1)OCO2)NCc1ccco1 7%
Cc1cc(C(=O)N/N=C/c2ccc(O)c([N+](=O)[O-])c2)c(C)n1-c1ccc(F)cc1 23.4%
COCCCNC(=S)NC(=O)c1ccc([N+](=O)[O-])cc1 -7.22%

inhibition, active:
FC(F)(F)Oc1ccc(NC(=S)NCc2ccccc2)cc1 40.2%
Cc1ccc(CSc2nc(-c3ccccc3)c(C#N)c(=O)[nH]2)cc1 49.2%
COc1cccc(Cn2cc(/C=N/NC(=O)c3cc(O)cc(O)c3)c3ccccc32)c1 47.7%
CCOc1ccc(-n2c(SC(C)C(=O)OC)nc3c(c2=O)SCC3)cc1 (stereo unspecified) 46.2%
Oc1c(Cl)cc(Cl)c(Cl)c1Cc1c(O)c(Cl)cc(Cl)c1Cl 87.4%
FC(F)(F)c1cccc(NC(=S)Nc2cccc(Cl)c2)c1 44.3%
